HTR5A inv ctr: HTR5A inverse agonism, opioid heterodimer counter-screen. inhibition, % at 9.3 µM. HTR5A cell line, luminescence. P47898. 340,000 tested, 0.083% active. AID 504634; in the data active means inhibition mostly above about 23%, no sharp cut-off; inactive means mostly below about 18%;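 further: 0% = cells with DMSO and 100% = no-cell wells with DMSO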
OPRM1-OPRD1 ag: OPRM1-OPRD1 heterodimerization agonism; AID 504326; activation, % at 9.3 µM; 340,000 tested, 0.3% active; P35372+P41143; cells, luminescence; in the data active means activation above about 18%;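 further: 0% = vehicle-treated cells and 100% = reference agonist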
HTR5A ag ctr: HTR5A agonism, opioid heterodimer counter-screen; activation, % at 9.3 µM; 340,000 tested, 0.61% active; HTR5A agonist assay, luminescence, cell-based; P47898; AID 504692; in the data active means activation mostly above about 9.5%, no sharp cut-off; inactive means mostly below about 7.6%;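 further: 0% = cells with vehicle only and 100% = reference agonist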
MOR-DOR inv ag: inverse agonists of human mu-delta opioid receptor heterodimerization | P35372+P41143 | cell-based MOR-DOR heterodimer luminescence, inverse agonism | inhibition, % at 9.3 µM | 340,000 tested, 0.21% active | AID 504357; in the data active means inhibition above about 22%, passing the limit was not always enough;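 further: 0% = cells with DMSO and 100% = wells without cells with DMSO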
Starred values were filed as active, the others as inactive. Sampled rows, rich in hits. Any-hit rate of the full collection: about 1.1%.

SMILES	HTR5A inv ctr	OPRM1-OPRD1 ag	HTR5A ag ctr	MOR-DOR inv ag
CN(C(=O)c1cccc(NC(=O)Cc2cccc(NC(=O)C3CCN(C(=O)c4ccccc4)CC3)c2)c1)C1CC1	-31.2	-0.9	9.1*	4.3
Cc1ccc(S(=O)(=O)NCC(=O)OCC(=O)c2ccc(S(=O)(=O)N3CCCCC3)cc2)cc1C	42.1*	-18.7	-17.1	77.5*
CC1CCN(C(=O)COC(=O)c2cc([N+](=O)[O-])ccc2N2CCOCC2)CC1	-32.9	-0.4	12.1*	2.2
CC1(C)OC2CC3C4CC=C5CC(O)CCC5(C)C4CCC3(C)C2(C(=O)CO)O1 (stereo unspecified)	-4.0	-1.9	1.0	9.9
Cc1ccc(S(=O)(=O)Nc2cccc3ncccc23)s1	27.0	-7.5	-6.5	43.7*
S=C1NCCc2ccccc2C1c1ccccc1 (stereo unspecified)	5.2	-2.2	-5.1	13.4
Cc1cc(-n2c(SCC(=O)Nc3ccc(F)c(F)c3)nc3n[nH]c(C)c3c2=N)ccc1Cl	-39.9	6.3	9.8*	-33.7
CCn1c(SCC(=O)Nc2cc(C)on2)nc2sc3c(c2c1=O)CCCC3	-27.8	25.6*	21.1*	-151.2
CC(=NNS(=O)(=O)c1ccc([N+](=O)[O-])cc1)c1ccc(C)cc1	-43.8	0.0	11.2*	0.2
CCN1CCCC1CNCc1cc(OC)c(OC)c(OC)c1 (stereo unspecified)	-53.3	0.2	7.0	-1.2
CCOc1cccc2sc(N(CCN(C)C)C(=O)/C=C/c3cccs3)nc12	-45.7	2.1	13.1*	-10.5
Cc1nc(N2CCN(c3ccccn3)CC2)c2c(C)c(C(=O)N3CCN(c4ccccc4F)CC3)sc2n1	10.3	1.7	-3.9	-9.2
Cc1ccc(OCC(=O)NNC(=S)NC(=O)C(C)(C)C)c(Br)c1	-2.1	-5.3	0.7	26.5
O=S(=O)(NC1c2cccc3cccc(c23)C1Sc1ncccn1)c1ccccc1 (stereo unspecified)	-11.2	-1.8	3.6	8.7
N/C(CC(=O)Nc1ccc(F)c(Cl)c1)=N\OC(=O)c1cccs1	-3.4	12.8	12.9*	-64.5
Cc1cccc(N(Cc2ccccc2)C(=O)CCl)c1	-180.5	66.7*	65.2*	-367.7
Cn1c(-c2ccc(-c3ccccc3)cc2)c[nH]c1=S	45.9*	-6.9	-10.4	41.0*
Cc1ccc(OCCN2C(=O)C(=O)c3cc(C)ccc32)cc1	7.1	-4.4	0.2	23.2
CCOc1c(Cl)cc(CNCC(O)c2ccccc2)cc1OC (stereo unspecified)	-0.3	2.4	0.1	-15.7
O=C(Nc1ccccc1C(F)(F)F)NC1CCCCCCC1	-4.0	1.8	5.0	-9.8
CCN(CC)CCN(C(=O)/C=C/c1cccs1)c1nc2ccc(C)cc2s1	-17.3	3.9	13.4*	-19.9
CCCN1CCN(CCCNC(=O)C(CC)n2nc(C)c3sc4ccccc4c3c2=O)CC1 (stereo unspecified)	5.7	-3.0	10.2*	15.2
CC(=O)N1N=C(c2cccs2)CC1c1cccc([N+](=O)[O-])c1 (stereo unspecified)	32.6*	-8.3	-11.9	38.2*
Cc1cc2ccccc2n1CCNC(=O)COc1ccccc1	-27.6	31.0*	1.0	-170.2
O=C(Cn1c(=O)n(CCC(=O)N2CCCCC2)c(=O)c2sccc21)NCc1ccccc1	-8.3	-2.2	12.6*	12.1
SMILES	HTR5A inv ctr	OPRM1-OPRD1 ag	HTR5A ag ctr	MOR-DOR inv ag
Cc1ccc(S(C)=O)cc1-n1c(=O)n(Cc2ccccc2)c(=O)c2[nH]cnc21 (stereo unspecified)	54.5*	-12.5	-13.9	69.2*
COc1ccc(-c2nn(-c3ccccc3)cc2C#N)cc1	-34.8	2.0	13.8*	-9.1
CCCNC(=O)CS(=O)(=O)Cc1nc(-c2cccc(OC)c2)oc1C	-2.8	0.2	13.0*	-0.9
NC[C@H](Cc1ccccc1)NCCCCC1CCCCC1	-13.8	0.7	-1.4	-4.0
Cc1cc(C)c(C#N)c(SCC(=O)c2ccccc2)n1	-2.6	-1.9	5.3	12.1
Fc1cccc(NCCc2c[nH]c3ccccc23)n1	11.7	4.5	-3.0	-26.1
O=C(NCCc1ccccc1)C1=CCN(S(=O)(=O)c2ccccc2)CC1	6.3	-1.8	-1.7	9.2
CCOC(=O)c1[nH]c(C)c(C(=O)Nc2ccc(C)c(C)c2)c1C	-36.8	-2.6	13.3*	13.2
Cc1csc2c(=O)[nH]cnc12	-2.4	0.0	0.9	-0.2
CCCn1c(C)cc(C(=O)COC(=O)c2cc(S(=O)(=O)NCC(C)C)c(Cl)cc2Cl)c1C	-10.4	-0.1	13.5*	0.5

Source: PubChem
